DAX1 inh-1: DAX1 (NR0B1) inhibition, primary screen. HEK293T StAR-luciferase reporter, SF-1/DAX-1 repression relief. inhibition, % at 6.8 µM. actives 1.1% (n = 370,000);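 active = inhibition above the mean over all tested compounds plus 3 SD, cut at about 3.6% in these data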;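 also: higher inhibition means more luminescence from relief of DAX-1 repression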
ssDAF-12 act: activates DAF-12 receptor from parasite S. stercoralis; HEK293 ssDAF-12/GRIP1 lit1-tk-luc reporter, luminescence; % of 3 µM dafachronic acid response; activation, % at 6.8 µM; actives 1% (n = 370,000);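 active = activation above the mean over all tested compounds plus 3 SD, cut at about 0.9% in these data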
hgDAF-12 ag: hgDAF-12 agonism, primary luciferase screen. HEK293 GAL4-hgDAF12 UAS-luciferase reporter, agonist luminescence; normalized to butyrate control. activation, % at 6.8 µM. actives 1.8% (n = 370,000). AID 687014;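 active = activation above a cutoff set at the mean of all screened compounds plus 3 SD, cut at about 10% in these data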
SMARCA2 act: activators of SMARCA2 function; AID 652017; activation, % at 9.1 µM; MG213 cells, MMTV-luciferase reporter, dexamethasone, overnight; actives 1% (n = 370,000); in the data active = activation above about 7.8%
DAX1 inh-2: inhibits human nuclear receptor DAX1; HEK293 Gal4-DAX1 luciferase reporter, luminescence; inhibition, % at 6.75 µM; actives 0.99% (n = 340,000);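 active = inhibition above the mean over all tested compounds plus 3 SD, cut at about 4.2% in these data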;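 also: inhibition shows as a rise in luminescence from relieved DAX1 repression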
Target sequence (P51843 207-470 limits assumed): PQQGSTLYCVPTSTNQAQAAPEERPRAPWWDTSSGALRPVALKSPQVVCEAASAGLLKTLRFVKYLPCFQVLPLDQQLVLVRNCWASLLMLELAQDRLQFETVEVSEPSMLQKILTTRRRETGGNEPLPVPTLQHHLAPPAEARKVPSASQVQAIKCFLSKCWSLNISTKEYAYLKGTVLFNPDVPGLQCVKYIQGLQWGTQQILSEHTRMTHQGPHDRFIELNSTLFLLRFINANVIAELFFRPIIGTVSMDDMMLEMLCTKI
hcDAF-12 act: H. contortus DAF-12 activation, primary screen; actives 1.4% (n = 370,000); HEK293 hcDAF-12 lit1-tk-luc reporter, luminescence; 0% DMSO, 100% Δ7-dafachronic acid; activation, % at 6.8 µM; AID 652067;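 active = activation above the mean of all tested compounds plus 3 SD, cut at about 5.5% in these data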
LXR ag: activates human LXR-beta, counter-screen for hcDAF-12 agonists; 3,400 tested, under 10 active; HEK293 Gal4-LXR tk-luc reporter, luminescence, 24 h; normalized: DMSO 0%, positive control 100%; shares compounds with hcDAF-12 act; AID 743027; activation, % at 6.8 µM;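 active = mean percent activation of the reporter above a cutoff set as the average over tested compounds plus their standard deviation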
Target sequence (P55055 whole entry, looked up, the tested form may be a part): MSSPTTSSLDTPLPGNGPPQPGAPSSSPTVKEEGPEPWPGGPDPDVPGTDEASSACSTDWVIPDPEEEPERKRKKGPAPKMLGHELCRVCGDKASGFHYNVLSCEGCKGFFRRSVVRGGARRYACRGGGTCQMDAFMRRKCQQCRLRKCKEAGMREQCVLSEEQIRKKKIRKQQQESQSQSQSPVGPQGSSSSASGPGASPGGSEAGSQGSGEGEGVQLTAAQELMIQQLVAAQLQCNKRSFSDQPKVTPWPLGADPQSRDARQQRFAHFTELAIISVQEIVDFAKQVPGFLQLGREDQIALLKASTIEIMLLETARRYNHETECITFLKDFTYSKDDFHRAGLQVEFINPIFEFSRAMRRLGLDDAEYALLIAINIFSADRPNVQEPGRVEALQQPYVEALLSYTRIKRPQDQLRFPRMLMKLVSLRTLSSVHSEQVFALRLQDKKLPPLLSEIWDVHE
hcDAF12 conf: hcDAF-12 agonism, confirmation assay; shares compounds with hcDAF-12 act; HEK293 hcDAF-12 lit1-tk-luc reporter, luminescence; % of Δ7-dafachronic acid response; activation, % at 6.8 µM; actives 61% (n = 3,400); AID 743032;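 active = mean activation across triplicate tests above the threshold derived from the earlier primary screen, cut at about 5.5% in these data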
hgDAF12 ag: confirmation of H. glycines DAF-12 agonists; shares compounds with hgDAF-12 ag; HEK293 GAL4-hgDAF12 luciferase reporter, agonist mode; percent of butyrate response; activation, % at 6.8 µM; actives 80% (n = 3,300);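 active = mean activation over triplicate wells above the hit cutoff derived from the earlier primary screen, cut at about 11% in these data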
LXR ag 2: counter-screen for DAF-12 agonists: agonists of human LXR-beta | 3,300 tested, under 10 active | activation, % at 6.8 µM | HEK293 Gal4-LXR luciferase reporter, 24 h | shares compounds with hgDAF-12 ag;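 active = mean activation of the triplicate above a set limit carried over from the primary screen, none filed active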
Each line names hits and unclear results; the compound was inactive in the other large screens (follow-up assays come after a bar, where shown). Shown are actives, neighbours in structure and some others; about 4.8% of the full set was active somewhere.

CC(=O)CC[C@@H]1CC[C@]2(CCCN(S(=O)(=O)c3ccccc3)C2)O1	none (no result: DAX1 inh-2)
CN(C)S(=O)(=O)c1cccc(C(=O)N/N=C\c2ccc(-c3ccccn3)cc2)c1	none (no result: DAX1 inh-2)
O=C(Nc1cccc([N+](=O)[O-])c1)OCc1ccc2c(c1)OCO2	none (no result: DAX1 inh-2)
CCOc1cc(S(=O)(=O)NCCc2ccc(OC)c(OC)c2)c(OCC)cc1-n1cnnn1	none
Cc1ccc(C=NNc2ccc([N+](=O)[O-])cn2)cc1	hgDAF-12 ag 18, DAX1 inh-2 4.8, hcDAF-12 act 7.4 | LXR ag inactive | hcDAF12 conf inactive | hgDAF12 ag 13 | LXR ag 2 inactive
O=C(C(=O)N1CCC(CNS(=O)(=O)c2ccccc2OC(F)(F)F)CC1)c1cccs1	none (no result: DAX1 inh-2)
O=C(Cn1cc(SCc2ccccc2Cl)c2ccccc21)N1CCOCC1	hcDAF-12 act 11 | LXR ag inactive | hcDAF12 conf inactive
COc1ccc(Nc2nccc(-c3cccc(N)c3)n2)cc1	hgDAF-12 ag 34.1, hcDAF-12 act 12.9 | LXR ag inactive | hcDAF12 conf 8.7 | hgDAF12 ag 21.3 | LXR ag 2 inactive
O=C(Nc1ccc2c(c1)CCC2)c1ccc(Cl)nc1	DAX1 inh-1 3.8, ssDAF-12 act 1.2, hgDAF-12 ag 19, DAX1 inh-2 4.7, hcDAF-12 act 7.7 | LXR ag inactive | hcDAF12 conf 9.3 | hgDAF12 ag 21 | LXR ag 2 inactive
CC(=O)c1ccc(Cc2ccc(C(C)=O)cc2)cc1	none
CC(C)c1ccc2nc(NC(=O)C3CC3)sc2c1	hgDAF-12 ag 22, hcDAF-12 act 7.0 | LXR ag inactive | hcDAF12 conf inactive | hgDAF12 ag 17 | LXR ag 2 inactive
COc1ccc(C(=O)/C=C/Nc2cc(C)ccn2)cc1	hgDAF-12 ag 14, hcDAF-12 act 10 | LXR ag inactive | hcDAF12 conf 11
CN1C(=O)C2C=CC1C1C(=O)N(c3ccccc3)C(=O)C21 (stereo unspecified)	DAX1 inh-1 4.0, hgDAF-12 ag 17, hcDAF-12 act 9.5 | LXR ag inactive | hcDAF12 conf 6.2 | hgDAF12 ag inactive | LXR ag 2 inactive
CCN1CCN(C(=O)c2cc3c(=O)n4ccccc4nc3s2)CC1	none
C=CCN1C(=O)[C@]2(OCCC=C[C@H]2C)c2cc(OC)ccc21	none (no result: DAX1 inh-2)
CCC(C)[C@H](NC(=O)[C@H](Cc1ccccc1)NC(=O)OC(C)(C)C)C(=O)NCc1ccccc1Br (stereo partly specified)	none (no result: DAX1 inh-2)
O=C(c1cc(-c2ccc(O)cc2)on1)N1CCCCCC1	hgDAF-12 ag 14, DAX1 inh-2 5.1, hcDAF-12 act 6.8 | LXR ag inactive | hcDAF12 conf inactive | hgDAF12 ag 17 | LXR ag 2 inactive
COc1ccc(CNS(=O)(=O)/C=C/c2ccccc2CNC(=O)OC(C)(C)C)cc1	none (no result: DAX1 inh-2)
Cc1ccc(-n2c(SCC(=O)Nc3ccccc3-c3ccccc3)nnc2-c2cccnc2)cc1	none (no result: DAX1 inh-2)
Cc1ccc(Nc2nc3ccccc3s2)c(C)c1	ssDAF-12 act 1.2, hgDAF-12 ag 21, hcDAF-12 act 9.1 | LXR ag inactive | hcDAF12 conf 9.6 | hgDAF12 ag 22 | LXR ag 2 inactive
COc1cc(OC)cc(-c2cc3ccc(OC)cc3cn2)c1	ssDAF-12 act 0.9, hgDAF-12 ag 16.0, hcDAF-12 act 6.7 | LXR ag inactive | hcDAF12 conf 6.6 | hgDAF12 ag 18.8 | LXR ag 2 inactive
CC[C@@H](CCC(=O)N(c1ccccc1)c1ccccc1)c1ccc(C)cc1	none (no result: DAX1 inh-2)
O=C(Nc1ccc(Cl)cc1)Nc1cccc2nsnc12	ssDAF-12 act 1.3, hgDAF-12 ag 15.0, hcDAF-12 act 11.6 | LXR ag inactive | hcDAF12 conf 11.5 | hgDAF12 ag 19.6 | LXR ag 2 inactive
Cc1ccc(Nc2nc(-c3cccs3)cs2)nc1	DAX1 inh-1 4.0, hgDAF-12 ag 15, hcDAF-12 act 13 | LXR ag inactive | hcDAF12 conf 14 | hgDAF12 ag inactive | LXR ag 2 inactive
Cc1[nH]n(-c2ccccc2)c(=O)c1N=Nc1cccc(C(=O)O)c1	ssDAF-12 act 2.2, hgDAF-12 ag 14, hcDAF-12 act 8.9 | LXR ag inactive | hcDAF12 conf 12 | hgDAF12 ag 15 | LXR ag 2 inactive
CCCCCC(=O)N1C[C@H](n2cc(C3CC3)nn2)[C@@H](O)C[C@@H]1c1ccc(Cl)cc1	none
CCOc1ccc2nc(NC(=O)c3ccccn3)sc2c1	none
Nc1[nH]c(C(=O)c2ccc(Br)cc2)c(-c2ccccc2Cl)c1C(=O)NCCc1c[nH]c2ccccc12	none (no result: DAX1 inh-2)
Cc1ccnc(Nc2nc3ccccc3o2)n1	DAX1 inh-1 6.5, hgDAF-12 ag 21, hcDAF-12 act 10 | LXR ag inactive | hcDAF12 conf 6.6 | hgDAF12 ag inactive | LXR ag 2 inactive
COc1ccc(-c2csc(Nc3ncccc3C)n2)cc1	hgDAF-12 ag 16.8, hcDAF-12 act 7.5 | LXR ag inactive | hcDAF12 conf inactive | hgDAF12 ag 17.1 | LXR ag 2 inactive
CCn1c(/C=C/c2c[nH]c3ccccc23)nc2ccccc2c1=O	ssDAF-12 act 1.4, hgDAF-12 ag 12, DAX1 inh-2 5.2, hcDAF-12 act 8.6 | LXR ag inactive | hcDAF12 conf 7.8
COc1ccccc1C(=O)OCC(=O)N1CCC(Cc2ccccc2)CC1	none
COc1cc(SC)ccc1C(=O)Nc1ccc2c(c1)CCC2	ssDAF-12 act 4.0, hgDAF-12 ag 22, hcDAF-12 act 17 | LXR ag inactive | hcDAF12 conf 14 | hgDAF12 ag 22 | LXR ag 2 inactive
Cc1nc(N)sc1N=Nc1ccc(Br)cc1	DAX1 inh-1 3.9, ssDAF-12 act 1.5, hgDAF-12 ag 17, DAX1 inh-2 5.4, hcDAF-12 act 8.6 | LXR ag inactive | hcDAF12 conf inactive | hgDAF12 ag 21 | LXR ag 2 inactive
Cc1ccc2nc(-c3cc(-c4ccccc4)no3)cn2c1	hgDAF-12 ag 12, hcDAF-12 act 8.1 | LXR ag inactive | hcDAF12 conf inactive
